We go through four compounds from PubChem BioAssay (EPA / NIEHS).

The target of assay [1] is Bile acid receptor (Homo sapiens) (UniProt Q96RI1). Briefly: ATG_IR1_CIS: Attagene CIS-FACTORIAL HepG2 Assay for human Nuclear Receptor Subfamily 1 Group H Member 4 (NR1H4), IR1 submotif (AID 2282946). The conditions noted are these: IR1 reporter transcription, actives raise or lower the signal. The essentials:
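Transient MRTU transfection, HepG2; 24 h dosing; RNA → RT-PCR → 6-FAM primer extension → HpaI digest → capillary electrophoresis fluorescence. Gain/loss of signal fitted relative to DMSO.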

Assay [2] is described as follows: ATG_ISRE_CIS: Attagene CIS-FACTORIAL HepG2 Assay for human Interferon Regulatory Factor 1 (IRF1) binding to an Interferon-Stimulated Response Element (ISRE) (AID 2282948). The conditions noted are these: HepG2 ISRE cis-reporter (Attagene), mRNA transcription readout; actives raise or lower the signal. In outline: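 Transiently transfected HepG2 cells carrying cis-element reporter units, dosed 24 hours. Reporter mRNA quantified by RT-PCR, fluorescent primer extension, HpaI digestion and capillary electrophoresis. Bidirectional fitting relative to DMSO.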

The nature of assay [3]: ATG_M_32_CIS: Attagene CIS-FACTORIAL HepG2 Assay for M32 Transcription Factor (Internal Marker) (AID 2282949).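 Further: background control marker of the multiplexed CIS panel rather than a real target.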 The conditions noted are these: HepG2 Attagene cis-factorial M32 reporter, mRNA; actives raise or lower the signal. The essentials: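 Following 24 h chemical exposure of HepG2 cells transiently expressing cis-promoter reporter constructs, reporter transcript levels were determined by RT-PCR with fluorescent labelling and capillary electrophoresis, then fitted bidirectionally against DMSO.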

The nature of assay [4]: ATG_M_06_CIS: Attagene CIS-FACTORIAL HepG2 Assay for M06 Transcription Factor (Internal Marker) (AID 2282950). As to conditions: HepG2 Attagene CIS-FACTORIAL M06 internal marker reporter; actives raise or lower the signal. In outline: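 Terse: HepG2, transient MRTU transfection (FuGene 6), 24 h dosing; total RNA, oligo(dT) RT, PCR, FAM label, HpaI cut, capillary electrophoresis; bidirectional fit vs DMSO baseline; background-control endpoint.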

Assay [5] addresses Hypoxia-inducible factor 1-alpha (Homo sapiens) (UniProt Q16665). Briefly: ATG_HIF1a_CIS: Attagene CIS-FACTORIAL HepG2 Assay for human Hypoxia Inducible Factor 1 (HIF1A) (AID 2282951). As to conditions: HepG2 Attagene cis-factorial HIF1a reporter transcription; actives raise or lower the signal. In outline: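 Transient MRTU transfection of human HepG2 liver cells, 24 h compound treatment, then total RNA isolation, oligo(dT) reverse transcription, PCR amplification, fluorescent labelling and capillary electrophoresis of reporter fragments. Gain or loss relative to DMSO.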

Assay [6] has as its target Hepatocyte nuclear factor 6 (Homo sapiens) (UniProt Q9UBC0). Briefly: ATG_HNF6_CIS: Attagene CIS-FACTORIAL HepG2 Assay for human Hepatocyte Nuclear Factor 6 (HNF6) (AID 2282952). The conditions noted are these: HepG2 Attagene cis-factorial HNF6 reporter transcription; actives raise or lower the signal. In outline: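 Cells are HepG2 carrying transiently transfected cis-promoter reporter units. Treatment lasts 24 h, after which reporter transcripts are reverse-transcribed, amplified, FAM-labelled and sized by capillary electrophoresis. DMSO serves as baseline.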

Assay [7] deals with Heat shock factor protein 1 (Homo sapiens) (UniProt Q00613). Put plainly: ATG_HSE_CIS: Attagene CIS-FACTORIAL HepG2 Assay for human Heat Shock Transcription Factor 1 (HSE) (AID 2282953). The conditions noted are these: HepG2 HSE cis-reporter, Attagene RNA transcription; actives raise or lower the signal. In outline:
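Read-out: fluorescence of reporter-specific RT-PCR fragments separated by capillary electrophoresis. HepG2 carrying transfected cis-element reporter units; 24 h dosing; activity fitted in both directions relative to DMSO baseline.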

Assay [8] in a line: ATG_MRE_CIS: Attagene CIS-FACTORIAL HepG2 Assay for human Metal Responsive Element (MRE) (AID 2282954). The conditions noted are these: HepG2 MRE cis-reporter transcription, Attagene multiplex; actives raise or lower the signal. In outline: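 HepG2 cells transiently transfected with multiple cis-element reporter units measure endogenous MTF1-driven transcription. After 24 h compound exposure, reporter mRNA is quantified by RT-PCR with 6-FAM labelling, HpaI digestion and capillary electrophoresis; bidirectional fits versus DMSO.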

A short description of assay [9]: ATG_PBREM_CIS: Attagene CIS-FACTORIAL HepG2 Assay for human Phenobarbital-responsive Enhancer Module (PBREM) (AID 2282955). The conditions noted are these: HepG2 PBREM cis-reporter, Attagene multiplexed transcription; actives raise or lower the signal. In outline: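 Endogenous transcription factors in human liver HepG2 cells drive a PBREM cis-element reporter, whose transcript level after 24 h treatment is quantified by RT-PCR with capillary electrophoresis; activity fitted in both directions against DMSO.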

Assay [10] has as its target Paired box protein Pax-6 (Homo sapiens) (UniProt P26367). Put plainly: ATG_Pax6_CIS: Attagene CIS-FACTORIAL HepG2 Assay for human Paired Box 6 (PAX6) (AID 2282956). As to conditions: HepG2 CIS-FACTORIAL PAX6 reporter transcription, RNA readout; actives raise or lower the signal. The essentials: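 HepG2 cells transiently transfected with cis-promoter-driven multiplexed reporter units sensing endogenous transcription factor activity; 24 h chemical exposure. Reporter mRNA quantified by RT-PCR, 6-FAM labelling, HpaI digestion and capillary electrophoresis; bidirectional fit versus DMSO baseline.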

Assay [11] can be described thus: ATG_PXRE_CIS: Attagene CIS-FACTORIAL HepG2 Assay for human Pregnane X Receptor Element (PXRE) (AID 2282957). As to conditions: HepG2 Attagene CIS-FACTORIAL PXRE reporter, mRNA; actives raise or lower the signal. The essentials:
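Multiplexed cis-reporter assay in transiently transfected human HepG2 cells; 24 h chemical exposure. Reporter transcripts quantified by RT-PCR with fluorescent labeling and capillary electrophoresis.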

Assay [12] in a line: ATG_PPRE_CIS: Attagene CIS-FACTORIAL HepG2 Assay for human Peroxisome Proliferator-activated Response Element (PPRE) (AID 2282958). As to conditions: HepG2 PPRE cis-element reporter, Attagene transcription factor profiling; actives raise or lower the signal. The essentials:
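HepG2, transient MRTU transfection (cis promoter elements, endogenous TFs). 24 h dosing. RNA → oligo(dT) RT → PCR → 6-FAM primer extension → HpaI digest → CE. Bidirectional fit vs DMSO.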

Assay [13] is described as follows: ATG_RORE_CIS: Attagene CIS-FACTORIAL HepG2 Assay for human RAR-related Orphan Receptor Element (RORE) (AID 2282959). As to conditions: HepG2 Attagene cis-factorial RORE reporter, mRNA; actives raise or lower the signal. In outline:
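Transient MRTU transfection of human HepG2 liver cells (FuGene 6); 24 h compound exposure; TriZol RNA, oligo(dT) RT, PCR, FAM labeling, HpaI cut, CE fragment analysis. DMSO = negative control/baseline.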

Assay [14] is described as follows: ATG_Sox_CIS: Attagene CIS-FACTORIAL HepG2 Assay for human SRY-box transcription factor (SOX) (AID 2282960). The conditions noted are these: HepG2 Attagene cis-factorial SOX reporter, mRNA; actives raise or lower the signal. In outline:
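Endogenous factor activity in human liver HepG2 cells carrying transfected cis-regulated reporter units. RNA taken 24 h post-dose, reverse-transcribed, PCR-amplified and sized by capillary electrophoresis. Gain or loss of signal fitted relative to DMSO.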

In assay [15] the target is Transcription factor Sp1 (Homo sapiens) (UniProt P08047). Put plainly: ATG_Sp1_CIS: Attagene CIS-FACTORIAL HepG2 Assay for human Specificity Protein 1 (Sp1) (AID 2282961). The conditions noted are these: HepG2 Sp1 cis-reporter transcription, actives raise or lower the signal. The essentials:
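Transient MRTU-transfected HepG2, 24 h compound exposure. Total RNA → oligo(dT) RT → PCR of reporter → 6-FAM primer extension → HpaI digest → CE. Endpoint fitted both directions vs DMSO.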

A short description of assay [16]: ATG_SREBP_CIS: Attagene CIS-FACTORIAL HepG2 Assay for human Sterol Regulatory Element Binding (SREBP) (AID 2282962). As to conditions: HepG2 Attagene cis-factorial SREBP reporter, mRNA; actives raise or lower the signal. The essentials: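 HepG2 cells transiently transfected with multiplexed cis-promoter reporter units sensing endogenous transcription factors; reporter mRNA measured 24 h after dosing by RT-PCR, 6-FAM labeling, HpaI digestion and capillary electrophoresis. Bidirectional fit versus DMSO.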

The target of assay [17] is Signal transducer and activator of transcription 3 (Homo sapiens) (UniProt P40763). Briefly: ATG_STAT3_CIS: Attagene CIS-FACTORIAL HepG2 Assay for human Signal Transducer and Activator of Transcription 3 (STAT3) (AID 2282963). As to conditions: HepG2, Attagene cis-factorial STAT3 reporter transcription; actives raise or lower the signal. The essentials: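 HepG2 cells transiently transfected with cis-element-driven multiple reporter transcription units; after 24 h chemical exposure, reporter mRNA measured by RT-PCR, 6-FAM primer-extension labelling, HpaI digestion and capillary electrophoresis. Bidirectional fitting versus DMSO baseline.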
Sequence of Signal transducer and activator of transcription 3 (Homo sapiens) (P40763 whole entry, looked up): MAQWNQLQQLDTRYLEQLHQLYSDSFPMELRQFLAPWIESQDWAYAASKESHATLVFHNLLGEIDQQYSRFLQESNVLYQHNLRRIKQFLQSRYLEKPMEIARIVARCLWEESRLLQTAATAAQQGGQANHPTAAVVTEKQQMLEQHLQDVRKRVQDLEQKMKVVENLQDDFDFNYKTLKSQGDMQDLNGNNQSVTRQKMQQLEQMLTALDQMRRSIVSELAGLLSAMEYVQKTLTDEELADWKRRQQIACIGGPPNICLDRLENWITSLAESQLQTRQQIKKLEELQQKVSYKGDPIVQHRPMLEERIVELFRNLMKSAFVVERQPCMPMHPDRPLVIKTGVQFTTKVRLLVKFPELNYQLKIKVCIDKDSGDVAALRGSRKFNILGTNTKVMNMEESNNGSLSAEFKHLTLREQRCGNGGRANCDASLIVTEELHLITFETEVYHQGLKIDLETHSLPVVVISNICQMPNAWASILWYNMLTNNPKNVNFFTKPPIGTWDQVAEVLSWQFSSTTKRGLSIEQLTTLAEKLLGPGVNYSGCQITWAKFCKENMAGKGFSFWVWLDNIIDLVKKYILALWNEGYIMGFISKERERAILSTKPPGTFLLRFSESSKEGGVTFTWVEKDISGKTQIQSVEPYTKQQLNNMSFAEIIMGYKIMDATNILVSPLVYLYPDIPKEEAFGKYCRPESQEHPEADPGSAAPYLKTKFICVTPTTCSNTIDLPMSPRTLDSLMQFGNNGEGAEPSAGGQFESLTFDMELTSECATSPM

Assay [18] can be described thus: ATG_TA_CIS: Attagene CIS-FACTORIAL HepG2 Assay for human TA Basal Promoter (AID 2282964). The conditions noted are these: HepG2 Attagene CIS-factorial TA basal promoter reporter; actives raise or lower the signal. In outline: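 Transfected HepG2, 24 h compound exposure; RNA → RT-PCR → FAM primer extension → HpaI cut → CE fluorescence. Gain/loss-of-signal fitted against DMSO negative control. Background-control readout.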

A short description of assay [19]: ATG_TCF_b_cat_CIS: Attagene CIS-FACTORIAL HepG2 Assay for human T-Cell-Factor with beta-catenin (TCF/b-cat) (AID 2282965). As to conditions: HepG2 TCF/beta-catenin cis-reporter transcription, actives raise or lower the signal. In outline: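 In this cis-format system, transfected HepG2 cells report endogenous transcription factor activity. Readout after 24 h exposure is reporter transcript abundance from RT-PCR and capillary electrophoresis, analysed for gain or loss of signal versus DMSO.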

A short description of assay [20]: ATG_GRE_CIS: Attagene CIS-FACTORIAL HepG2 Assay for human Glucocorticoid Response Elements (GRE) (AID 2282947). The conditions noted are these: HepG2 GRE cis-reporter, Attagene multiplex mRNA; actives raise or lower the signal. In outline:
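HepG2 cells transiently transfected with multiple cis-promoter reporter units measure endogenous TF activity; 24 h compound exposure. Reporter mRNA quantified by RT-PCR, FAM labelling, HpaI digestion and capillary electrophoresis; bidirectional fit vs DMSO baseline.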

In general, AC50 refers to the midpoint of the concentration-response curve, whichever way the signal moves.

Structures are written as SMILES. Activity calls are given as the source filed them. How the source made its calls: active means hit-call score of the fitted dose curve at least 0.9, where 1 is the maximum; inactive means score below 0.9.

Sequence of Hypoxia-inducible factor 1-alpha (Homo sapiens) (Q16665 whole entry, looked up, the tested form may be a part): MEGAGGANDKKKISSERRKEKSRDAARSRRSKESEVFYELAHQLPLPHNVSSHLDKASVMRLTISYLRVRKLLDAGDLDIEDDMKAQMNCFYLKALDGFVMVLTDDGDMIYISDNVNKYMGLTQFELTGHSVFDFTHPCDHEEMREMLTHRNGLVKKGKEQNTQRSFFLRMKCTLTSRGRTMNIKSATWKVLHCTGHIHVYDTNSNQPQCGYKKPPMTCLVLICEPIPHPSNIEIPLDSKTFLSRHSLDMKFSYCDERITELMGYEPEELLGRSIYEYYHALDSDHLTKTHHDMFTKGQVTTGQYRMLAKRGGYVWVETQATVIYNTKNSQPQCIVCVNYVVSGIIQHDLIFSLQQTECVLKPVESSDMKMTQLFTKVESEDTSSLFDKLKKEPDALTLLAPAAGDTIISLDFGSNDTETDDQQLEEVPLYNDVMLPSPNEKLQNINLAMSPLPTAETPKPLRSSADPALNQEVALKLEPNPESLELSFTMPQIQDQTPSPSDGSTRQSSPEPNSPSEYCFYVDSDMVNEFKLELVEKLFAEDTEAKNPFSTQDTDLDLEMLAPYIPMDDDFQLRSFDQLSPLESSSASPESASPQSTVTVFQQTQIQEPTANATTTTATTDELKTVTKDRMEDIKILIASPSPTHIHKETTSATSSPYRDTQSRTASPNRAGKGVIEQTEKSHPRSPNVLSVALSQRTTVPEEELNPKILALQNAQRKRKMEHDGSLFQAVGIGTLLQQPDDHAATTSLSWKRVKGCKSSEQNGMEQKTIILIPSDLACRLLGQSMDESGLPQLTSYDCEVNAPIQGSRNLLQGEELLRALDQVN
Sequence of Hepatocyte nuclear factor 6 (Homo sapiens) (Q9UBC0 whole entry, looked up): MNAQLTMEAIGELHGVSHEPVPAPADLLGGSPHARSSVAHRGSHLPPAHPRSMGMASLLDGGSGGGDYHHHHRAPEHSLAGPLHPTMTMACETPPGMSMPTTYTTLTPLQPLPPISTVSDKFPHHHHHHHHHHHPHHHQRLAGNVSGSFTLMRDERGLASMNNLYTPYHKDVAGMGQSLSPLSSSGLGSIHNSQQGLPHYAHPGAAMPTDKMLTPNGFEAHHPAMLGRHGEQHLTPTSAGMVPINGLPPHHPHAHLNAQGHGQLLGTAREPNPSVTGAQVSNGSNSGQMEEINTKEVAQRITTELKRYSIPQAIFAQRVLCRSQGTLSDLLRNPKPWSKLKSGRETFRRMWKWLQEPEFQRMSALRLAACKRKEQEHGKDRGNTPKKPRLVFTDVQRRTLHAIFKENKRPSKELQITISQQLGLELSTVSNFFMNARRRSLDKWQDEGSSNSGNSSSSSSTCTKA
Sequence of Paired box protein Pax-6 (Homo sapiens) (P26367 whole entry, looked up): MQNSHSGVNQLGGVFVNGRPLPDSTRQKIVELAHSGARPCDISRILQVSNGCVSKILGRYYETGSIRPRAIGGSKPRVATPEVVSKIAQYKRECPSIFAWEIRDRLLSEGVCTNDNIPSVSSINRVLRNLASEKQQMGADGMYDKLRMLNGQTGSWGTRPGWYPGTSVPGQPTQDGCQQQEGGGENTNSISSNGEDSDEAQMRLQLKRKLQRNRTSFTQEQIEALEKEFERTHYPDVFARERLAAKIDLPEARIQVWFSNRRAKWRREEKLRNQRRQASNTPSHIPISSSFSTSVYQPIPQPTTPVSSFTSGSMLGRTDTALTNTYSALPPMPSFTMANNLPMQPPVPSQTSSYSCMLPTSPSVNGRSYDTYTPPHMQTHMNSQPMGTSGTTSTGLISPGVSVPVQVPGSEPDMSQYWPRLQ
Sequence of Bile acid receptor (Homo sapiens) (Q96RI1 whole entry, looked up): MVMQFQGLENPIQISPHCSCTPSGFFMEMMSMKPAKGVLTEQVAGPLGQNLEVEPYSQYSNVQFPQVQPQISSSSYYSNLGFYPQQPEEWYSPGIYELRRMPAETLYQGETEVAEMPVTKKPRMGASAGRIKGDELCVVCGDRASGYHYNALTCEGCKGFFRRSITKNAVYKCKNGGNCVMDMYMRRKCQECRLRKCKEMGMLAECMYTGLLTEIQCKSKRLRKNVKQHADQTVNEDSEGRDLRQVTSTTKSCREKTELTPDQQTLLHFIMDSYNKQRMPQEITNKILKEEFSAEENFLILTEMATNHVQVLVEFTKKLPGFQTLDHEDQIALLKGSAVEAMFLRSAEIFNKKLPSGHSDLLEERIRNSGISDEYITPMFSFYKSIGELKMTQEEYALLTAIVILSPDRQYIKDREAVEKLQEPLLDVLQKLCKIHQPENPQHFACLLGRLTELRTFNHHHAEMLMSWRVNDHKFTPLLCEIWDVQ
Sequence of Transcription factor Sp1 (Homo sapiens) (P08047 whole entry, looked up): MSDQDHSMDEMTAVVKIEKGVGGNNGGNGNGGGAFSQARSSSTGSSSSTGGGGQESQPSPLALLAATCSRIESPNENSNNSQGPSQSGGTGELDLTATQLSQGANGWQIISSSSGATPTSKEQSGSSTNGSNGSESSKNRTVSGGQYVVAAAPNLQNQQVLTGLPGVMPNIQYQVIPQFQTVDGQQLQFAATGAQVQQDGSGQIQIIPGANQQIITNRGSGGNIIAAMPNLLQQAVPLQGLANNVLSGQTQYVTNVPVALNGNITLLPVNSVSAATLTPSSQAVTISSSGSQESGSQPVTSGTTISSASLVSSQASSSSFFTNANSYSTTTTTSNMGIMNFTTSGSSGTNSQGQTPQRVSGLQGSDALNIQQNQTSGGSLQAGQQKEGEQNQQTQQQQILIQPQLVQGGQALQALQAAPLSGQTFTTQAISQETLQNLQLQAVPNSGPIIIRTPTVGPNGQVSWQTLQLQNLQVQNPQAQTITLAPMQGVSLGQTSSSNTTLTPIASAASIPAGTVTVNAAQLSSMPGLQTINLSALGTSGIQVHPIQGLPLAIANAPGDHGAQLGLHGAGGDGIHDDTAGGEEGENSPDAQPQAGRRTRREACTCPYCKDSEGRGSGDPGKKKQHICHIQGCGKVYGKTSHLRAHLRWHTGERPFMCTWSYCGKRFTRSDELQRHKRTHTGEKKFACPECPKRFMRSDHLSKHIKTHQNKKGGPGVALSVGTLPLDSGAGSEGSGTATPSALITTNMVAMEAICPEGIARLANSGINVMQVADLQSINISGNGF
Sequence of Heat shock factor protein 1 (Homo sapiens) (Q00613 whole entry, looked up, the tested form may be a part): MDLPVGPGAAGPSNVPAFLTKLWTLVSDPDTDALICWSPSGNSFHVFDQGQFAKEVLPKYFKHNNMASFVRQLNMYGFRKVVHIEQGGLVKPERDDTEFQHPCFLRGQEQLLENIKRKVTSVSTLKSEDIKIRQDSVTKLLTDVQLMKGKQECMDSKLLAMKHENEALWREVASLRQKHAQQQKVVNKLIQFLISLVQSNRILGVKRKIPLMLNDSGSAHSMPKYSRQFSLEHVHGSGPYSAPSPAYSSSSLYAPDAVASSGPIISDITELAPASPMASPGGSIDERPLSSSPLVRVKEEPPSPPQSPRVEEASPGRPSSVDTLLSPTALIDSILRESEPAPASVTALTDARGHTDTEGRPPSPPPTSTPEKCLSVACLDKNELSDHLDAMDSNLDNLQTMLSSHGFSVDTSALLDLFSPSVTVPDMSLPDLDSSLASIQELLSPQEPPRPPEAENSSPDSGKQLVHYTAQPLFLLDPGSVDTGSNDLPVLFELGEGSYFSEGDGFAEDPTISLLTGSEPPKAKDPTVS

In the case of `CC(=O)c1ccccn1`, the outcome in assay [1], in [2], in assay [3], in [4], in [5] and in [6] was inactive. In addition, the compound was classed as inactive in [7], in assay [8], in assay [9], in [10], in assay [11] and in assay [12]. The call in [13], in [14], in [15], in assay [16], in assay [17] and in assay [18] was inactive. The compound was classed as inactive in assay [19].

Consider `CCC1CCCCC1`, for which the compound was called inactive in [1], in assay [2], in assay [3], in [4], in assay [5] and in assay [6]. For the same compound, the compound was classed as inactive in [7], in assay [8], in assay [9], in assay [10], in assay [11] and in [12]. Further, the compound was classed as inactive in assay [13], in assay [14], in assay [15], in assay [16], in [17] and in assay [18]. Also, the compound was classed as inactive in assay [19].

In the case of `CCCCCCC(O)CCCCCCCCCCC(=O)O` (stereo not drawn), the compound was called inactive in assay [1], in [2], in [3], in assay [4], in assay [5] and in [6]. The call in [7], in assay [8], in [9], in assay [10], in assay [11] and in [13] was inactive. Moreover, the compound was classed as inactive in [14], in assay [15], in [16], in assay [17], in [18] and in assay [19]. Moreover, in [12], the concentration at half-maximal activity (AC50) was 18 µM (active).

As for `[Cl][Au]([Cl])[Cl]`, the outcome in assay [1], in assay [20], in [2], in assay [4], in [5] and in assay [7] was inactive. Also, the compound was called inactive in assay [8], in assay [10], in [11], in assay [12], in [13] and in [14]. For the same compound, the compound was called inactive in [15], in [16], in assay [17] and in assay [19].
